The record followed here is the supplement of paper PMC9337992.

The structures appear in SMILES notation. ± gives the standard deviation of the averaged measurements.

The subject of this assay is MDAMB231. Kind of assay: cell proliferation (confluence) relative to DMSO control; higher = less growth inhibition. Conditions: 5 uM; 6 d. How it is done: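 Epigenetic chemical probe screen: 15 TNBC cell lines, 500 cells per well in 384-well plates, treated with 5 uM of each of 36 SGC probes for 6 d. Confluency was imaged by IncuCyte ZOOM and normalised to DMSO control wells. Four replicate wells per compound.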
`COc1cc(C(=O)N2CC[C@@H](O)[C@@H](N)C2)cc2nc(-c3cc4ccccc4n3CC3CC3)n(C)c12` displayed a cell proliferation of 88.8 ± 9.1%.

For the molecule `c1ccc([C@@H]2C[C@H]2NC2CCNCC2)cc1`, the cell proliferation came to 98.48 ± 0.8%.

Turning to `O=C(O)CNC(=O)c1c(O)c2ccccc2n(Cc2ccccc2)c1=O`, the cell proliferation was determined as 97.33 ± 0.35%.
